# Data as given in PubChem BioAssay (NCATS).
# Where “and” joins values, the source holds several entries; their conditions need not be identical. Identical values can stand only once. A number with no mark means an inactive call. Records with an inconclusive call do not appear. A call without a number means that no potency is given here. Calls of active or inactive are those of the source. Unless noted, calls follow the shape of the dose curve; as a rule, active = well fitted curve in the direction sought with a large enough effect; inconclusive = small, poorly fitted or top-dose-only effect, or another doubt; inactive = no such curve, though single readings can be large; an effect the other way counts as inactive or inconclusive.
# How the values were obtained:
# astro = control astrocytes; assay: Drug repurposing screens with cells derived from glioblastoma tumor samples (AID 1345199); details: viability, ATP luminescence, 48 h; series mostly up to 45.9 µM; also: nearly all actives have a fitted effect of over 40% in size; also: potency is read from the fitted curve at half-maximal effect
# How it was run: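 Primary testing used CD133+ neurospheres from four GBM patients, seven concentrations, 48 h exposure and ATP-based viability; confirmation added three slower-growing patient lines.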
# [1] = molecular target: Nuclear receptor subfamily 1 group I member 2 (Rattus norvegicus) (UniProt Q9R1A7); assay: qHTS assay for small molecule activators of the rat pregnane X receptor (rPXR) signaling pathway (AID 651751; call rule not given here); details: rPXR reporter cells, luciferase (One-Glo), 24 h
# Nuclear receptor subfamily 1 group I member 2 (Rattus norvegicus), sequence (Q9R1A7 whole entry, looked up): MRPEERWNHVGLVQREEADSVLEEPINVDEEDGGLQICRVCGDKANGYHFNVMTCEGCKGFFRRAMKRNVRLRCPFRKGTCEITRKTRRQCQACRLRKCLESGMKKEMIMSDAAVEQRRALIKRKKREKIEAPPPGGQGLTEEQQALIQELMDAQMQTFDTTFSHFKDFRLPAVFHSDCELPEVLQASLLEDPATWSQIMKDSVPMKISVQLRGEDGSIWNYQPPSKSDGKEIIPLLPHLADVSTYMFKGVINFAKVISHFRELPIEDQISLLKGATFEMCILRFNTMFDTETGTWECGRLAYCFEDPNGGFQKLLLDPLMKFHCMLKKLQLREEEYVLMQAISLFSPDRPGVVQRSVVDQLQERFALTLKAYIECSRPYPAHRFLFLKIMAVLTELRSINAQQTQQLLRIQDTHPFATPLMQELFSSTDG
# [2] = qHTS assay for small molecule activators of the human pregnane X receptor (PXR) signaling pathway (AID 720659; call rule not given here)
# [3] = qHTS assay to identify inhibitors of the type 1 interferon - major histocompatibility complex class I in skeletal muscle: Counter screen cell viability and HiBit confirmation (AID 1347412); details: iHSKM muscle cells + IFN-b, HiBiT or CellTiter-Glo, 24 h; also: potency is read from the fitted curve at half-maximal effect; nearly all actives have a fitted effect of over 60% in size
# How it was run: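 Duplicate plates, pinned identically: one read for HiBiT-tagged endogenous HLA-B luminescence, the other for ATP-content viability via CellTiter Glo. Cells were genome-engineered human myoblasts given 4 ng/ml IFN-b; compounds 12-pt, 1:3 from 46 uM final; 24 hr exposure.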
compound,measurement,setting,value
CC[n+]1c(-c2ccccc2)c2cc(N)ccc2c2ccc(N)cc21,Potency,astro,8.91 µM (active) and 12.6 µM (active)
same,max response,[1],-4.84%
same,outcome,[2],inactive
O=C(NC(=O)c1c(F)cccc1F)Nc1cc(Cl)c(OC(F)(F)C(F)C(F)(F)F)cc1Cl (stereo unspecified),Potency,astro,inactive
same,max response,[1],0.749%
O=c1n(Cl)c(=O)n(Cl)c(=O)n1Cl,max response,[1],-5.15%
same,outcome,[2],inactive
Cc1ccc([N+](=O)[O-])[c]2c1[O][Hg]2,Potency,[3]; HiBiT,6.25 µM (active)
same,Potency,[3]; Viability,14 µM (active)
C[C@@H]1CC[C@H]2[C@@H](C)C(=O)O[C@@H]3O[C@@]4(C)CC[C@@H]1[C@]32OO4,Potency,astro,inactive
COc1ccc(CN2CCNCC2)c(OC)c1OC,Potency,astro,inactive
O=C(O)CCCCCCNC1c2ccccc2CCc2ccccc21,Potency,astro,inactive
O=C(CCl)c1ccc(Cl)cc1Cl,Potency,astro,12.6 µM (active)
same,max response,[1],-0.907%
same,outcome,[2],inactive
Cc1ccc(N=CN(C)C=Nc2ccc(C)cc2C)c(C)c1,max response,[1],4.54%
same,outcome,[2],inactive
N#Cc1nn(-c2c(Cl)cc(C(F)(F)F)cc2Cl)c(N)c1S(=O)C(F)(F)F (stereo unspecified),max response,[1],-15%
COc1cc(CC(C)N)cc2c1OCO2 (stereo unspecified),Potency,astro,inactive
CCC(=O)O[C@H]1CC[C@H]2[C@@H]3CCC4=CC(=O)CC[C@]4(C)[C@H]3CC[C@]12C,Potency,astro,inactive
same,outcome,[2],inactive
COP(=O)(OC)C(O)C(Cl)(Cl)Cl (stereo unspecified),Potency,astro,inactive
same,max response,[1],3.3%
CC(C)(O)C(Cl)(Cl)Cl,Potency,astro,inactive
C[N+]1(C)[C@@H]2CC[C@H]1CC(OC(=O)C(CO)c1ccccc1)C2 (stereo partly specified),Potency,astro,inactive
CN1C[C@@H](NS(=O)(=O)N(C)C)C[C@@H]2c3cccc4c3c(cn4C)C[C@H]21,Potency,astro,inactive
